Only some compounds are listed: those with a hit (about 9.2% of all), similar ones and a draw of the others.
SMN2 splice up: SMN2 splice variant enhancement; HEK293 SMN2-luciferase splicing reporter, luminescence, 30-36 h; Potency, µM (top dose mostly 46.1 µM), for inactives: at the top dose activity change, positive = activation, usual class: activators; actives 2.8% (n = 210,000); AID 1458; also: % of control where 0% means no effect; nearly all actives have a fitted effect of over 55% in size
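qHTS luciferase splicing reporter: luminescence rises when SMN2 exon 7 is included in transfected HEK293 cells. Compound exposure lasted 30-36 h at 37C, with 4.5 mM final sodium butyrate as control, followed by a ONE-Glo read.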
ELG1 repair inh: inhibitors of ELG1-dependent DNA repair in HEK293T cells. HEK293T ELG1-luciferase reporter, luminescence, 16 h; DNA damage induced by 5-fluorouridine. Potency, µM (doses to about 46.1 µM), for the others: top-dose activity change, negative = inhibition, usual class: inhibitors. actives 2.3% (n = 330,000); also: % is scaled to controls: 0 for no effect and ±100 for the full control effect; nearly all actives have a fitted effect of over 55% in size
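DMSO vehicle served as the neutral condition. Each well held 2,000 cells given 5-fluorouridine plus compound; after 16 hr at 37 °C/5% CO2, ONE-Glo was added and luciferase measured 30 min later.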
Rab9 prom act: activates the Rab9 promoter; Huh7 Rab9 promoter-luciferase reporter, luminescence, 24 h; Potency, µM (doses to about 9.22 µM), without a hit: at the highest dose activation, negative = inhibition, usual class: activators; actives 2.8% (n = 320,000); AID 485297; also: % of control where 0% means no effect; nearly all actives have a fitted effect of over 60% in size
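Steps: seed 1500 Huh7 Rab9-luc cells per well, rest 2 h at 37 °C; add compound in DMSO; incubate 24 h; add luciferase reagent, 10 min ambient; read luminescence.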
FLuc counter: firefly luciferase modulation, counter-screen for miR-21 project; P08659; purified FLuc, Km substrates, luminescence inhibition; Potency, µM (titrated, usually from 57.5 µM), for the others: top-dose activity change, negative = inhibition, most hits filed as inhibitors; actives 6.9% (n = 360,000); AID 588342;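 also: plate controls were vehicle for no effect and reference inhibitor for full effect; nearly all actives have a fitted effect of over 55% in size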
Target sequence (P08659 whole entry, looked up): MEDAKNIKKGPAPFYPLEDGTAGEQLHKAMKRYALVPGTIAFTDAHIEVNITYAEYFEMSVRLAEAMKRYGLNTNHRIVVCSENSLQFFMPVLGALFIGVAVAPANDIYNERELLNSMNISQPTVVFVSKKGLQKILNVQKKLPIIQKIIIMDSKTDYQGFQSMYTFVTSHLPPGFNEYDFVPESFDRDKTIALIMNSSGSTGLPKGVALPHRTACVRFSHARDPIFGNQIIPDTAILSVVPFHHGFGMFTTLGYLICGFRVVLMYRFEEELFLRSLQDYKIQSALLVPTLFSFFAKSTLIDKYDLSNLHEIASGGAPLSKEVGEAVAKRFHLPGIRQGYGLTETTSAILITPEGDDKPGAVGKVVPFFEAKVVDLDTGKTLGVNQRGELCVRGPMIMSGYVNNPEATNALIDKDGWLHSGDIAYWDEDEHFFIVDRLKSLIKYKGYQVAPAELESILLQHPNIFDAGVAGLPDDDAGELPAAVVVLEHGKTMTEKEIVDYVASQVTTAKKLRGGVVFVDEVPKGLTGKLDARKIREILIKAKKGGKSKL
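Biochemical qHTS of compounds, final roughly 60 µM downward over six points, against 10 nM purified firefly luciferase using Km concentrations of substrates (10 uM D-luciferin, 10 uM ATP) in Tris acetate pH 7.5 buffer; luminescence output.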
ELG1 genotoxic: induces genotoxicity in HEK293T cells with luciferase-tagged ELG1. HEK293T ELG1-luciferase reporter, luminescence, 16 h. Potency, µM (doses to about 46 µM), inactives show at the highest dose activity change, positive = activation, most hits filed as activators. actives 1.3% (n = 330,000). AID 504466; also: % of control where 0% means no effect; nearly all actives have a fitted effect of over 60% in size
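Cells (2,000/well) expressing the ELG1-luciferase fusion are dosed by pin tool and kept 16 hr at 37 °C, 5% CO2. Signal comes from ONE-Glo luciferase reagent after 30 min at room temperature.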
NPC1 prom act: activates the NPC1 promoter; Huh7 NPC1 promoter luciferase reporter, 24 h; Potency, µM (titrated, usually from 9.22 µM), inactives show at the top dose activation, usual class: activators; actives 2.4% (n = 320,000); AID 485313; also: % of control where 0% means no effect; nearly all actives have a fitted effect of over 60% in size
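Stable NPC1-promoter luciferase Huh7 line; cpd (DMSO) 24 h, 37 °C, 5% CO2; Amplite luciferase reagent 10 min RT; luminescence readout. qHTS format.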
Active calls of the source: *; [ ] = remark or other dose. Calls follow the shape of the dose curve; as a rule, active = well fitted curve in the direction sought with a large enough effect; inconclusive = small, poorly fitted or top-dose-only effect, or another doubt; inactive = no such curve, though single readings can be large; an effect the other way counts as inactive or inconclusive. Potency is read from the fitted curve at half-maximal effect.

For CC1CCN(CC(=O)c2ccc3c(c2)OCCO3)CC1 the results were SMN2 splice up 13µM*, ELG1 repair inh inconclusive, Rab9 prom act inconclusive, FLuc counter 11µM*, ELG1 genotoxic inconclusive and NPC1 prom act inconclusive.
O=C1NC(=O)N(c2ccc3c(c2)OCO3)C(=O)/C1=C\c1ccc(-c2ccccc2C(=O)O)o1 was read as ELG1 repair inh 3%, Rab9 prom act -3%, FLuc counter 15µM*, ELG1 genotoxic 0% and NPC1 prom act -4%.
Screening CC1CN(CC(=O)c2ccccc2Cl)CC(C)O1 (stereo unspecified) returned ELG1 repair inh 17%, Rab9 prom act -4%[1.84 µM], FLuc counter -17%, ELG1 genotoxic 1% and NPC1 prom act -1%.
For S=C(S)N1CCCC1 the results were SMN2 splice up inconclusive, ELG1 repair inh 17%, Rab9 prom act 0%[46.1 µM], FLuc counter 0%, ELG1 genotoxic -3% and NPC1 prom act 4%[46.1 µM].
COc1ccc(C(=O)N/N=C/C23CC[C@@H](O)CC2(O)CC[C@@H]2[C@@H]3CCC3(C)C(C4=CC(=O)OC4)CCC23O)cc1 (stereo partly specified) was read as ELG1 repair inh inconclusive, Rab9 prom act -2%, FLuc counter -8%, ELG1 genotoxic -13% and NPC1 prom act -3%.
`O=[As](O)(O)c1ccc(N=Nc2ccc([As](=O)(O)O)cc2)cc1` gave SMN2 splice up -8%[9.22 µM].
`O=C(c1ccc(CNS(=O)(=O)c2ccc(Br)cc2)cc1)N1CCC2(CC1)OCCO2` gave SMN2 splice up -32%, ELG1 repair inh inconclusive, Rab9 prom act -6%, FLuc counter 6%, ELG1 genotoxic -5% and NPC1 prom act -3%.
For COc1ccccc1OCCCn1cc(C=O)c2ccccc21 the results were ELG1 repair inh inconclusive, Rab9 prom act 0.5µM*, FLuc counter inconclusive, ELG1 genotoxic -1% and NPC1 prom act inconclusive.
For CCCC(c1nnnn1Cc1cccs1)N1CCN(c2nc3ccccc3s2)CC1 (stereo unspecified) the results were SMN2 splice up -71%, ELG1 repair inh 23µM*, Rab9 prom act 1%, FLuc counter 0%, ELG1 genotoxic -18% and NPC1 prom act 2%.
For CCNC(=O)O/N=C(\C)c1sc(-c2ccc(Cl)cc2)nc1C the results were SMN2 splice up 29%, ELG1 repair inh inconclusive, Rab9 prom act 3.5µM*, FLuc counter 2.7µM*, ELG1 genotoxic inconclusive and NPC1 prom act 1.4µM*.
Screening Cc1ccc(-c2cc(NC(=O)c3ccccc3)on2)cc1 returned ELG1 repair inh inconclusive, Rab9 prom act 2.2µM*, FLuc counter 2.4µM*, ELG1 genotoxic inconclusive and NPC1 prom act inconclusive.
Screening CCOC(=O)c1c(C)n(Cc2ccccc2)c2ccc(OCC(O)Cn3nc(C)cc3C)cc12 (stereo unspecified) returned SMN2 splice up -2%, ELG1 repair inh 21µM*, Rab9 prom act -9%, FLuc counter 1%, ELG1 genotoxic -5% and NPC1 prom act -1%.
`Cc1cccc(NP(=O)(Oc2ccccc2F)Oc2ccccc2F)c1` gave SMN2 splice up -7%[1.84 µM], ELG1 repair inh 18µM*, Rab9 prom act -1%, FLuc counter 4%, ELG1 genotoxic -8% and NPC1 prom act 1%.
For CC(=O)c1ccc(NC(=O)CSc2nc(=O)cc(N)n2-c2ccccc2)cc1 the results were SMN2 splice up 30%, ELG1 repair inh inconclusive, Rab9 prom act inconclusive, FLuc counter inconclusive, ELG1 genotoxic inconclusive and NPC1 prom act 29%.
`O=C(Nc1ccc(Cl)c(Cl)c1)O/N=C/c1ccncc1` gave SMN2 splice up inconclusive, ELG1 repair inh 2%, Rab9 prom act 0%, FLuc counter -14%, ELG1 genotoxic -2% and NPC1 prom act -4%.
CCC(=NCCc1c[nH]c2ccccc12)c1c(O)n(C)c(=O)n(C)c1=O was read as SMN2 splice up -74%, ELG1 repair inh 16µM*, Rab9 prom act -17%, FLuc counter -2%, ELG1 genotoxic -10% and NPC1 prom act -8%.
Screening Cc1ccc(-c2nnc(Nc3ccc(OC(F)(F)Cl)cc3)c3ccccc23)cc1S(=O)(=O)NC(C)(C)CO returned SMN2 splice up 16% and FLuc counter 5.4µM*.
Screening C/C(=N\OC(=O)NC(C)C)c1sc(-c2ccc(Cl)cc2)nc1C returned SMN2 splice up inconclusive, ELG1 repair inh inconclusive, Rab9 prom act inconclusive, FLuc counter 13µM*, ELG1 genotoxic inconclusive and NPC1 prom act inconclusive.
Screening CCOc1cc(C=O)ccc1O returned SMN2 splice up -7%, ELG1 repair inh 0% and ELG1 genotoxic 1%.
For CC(C)CNCCc1ccccn1 the results were SMN2 splice up -21%[9.22 µM].
Screening O=C(c1cc2c(s1)-c1ccccc1OC2)N1CCC2(CC1)OCCO2 returned SMN2 splice up 5.6µM*, ELG1 repair inh inconclusive, Rab9 prom act 0.89µM*, FLuc counter 6.7µM*, ELG1 genotoxic inconclusive and NPC1 prom act inconclusive.
CC1CCCN(CC(=O)c2ccc(Cl)c(Cl)c2)C1 (stereo unspecified) was read as SMN2 splice up -3%, ELG1 repair inh 9%, Rab9 prom act -5%, FLuc counter -4%, ELG1 genotoxic -2% and NPC1 prom act -5%.
`C[C@@]12Cc3cnc(-c4ccccc4)nc3C[C@@H]1CC[C@@H]1[C@H]3CC[C@@](C)(O)[C@]3(C)CC[C@@H]12` gave SMN2 splice up 6%[9.22 µM].
`Cc1ccc(NS(=O)(=O)c2ccc(OCC(=O)N3CCN(C)CC3)cc2)cc1` gave ELG1 repair inh 4%, Rab9 prom act 0%, FLuc counter 1%, ELG1 genotoxic -1% and NPC1 prom act -3%.
`O=C1N=C(N2CCCCC2)SC1=C1CCCCC1` gave SMN2 splice up 29%, ELG1 repair inh inconclusive, Rab9 prom act 2.8µM*, FLuc counter 13µM*, ELG1 genotoxic 16µM* and NPC1 prom act inconclusive.
For COC(=O)c1ccc(-c2nc(-c3ccc(Br)o3)no2)cc1 the results were SMN2 splice up 12%, ELG1 repair inh inconclusive, Rab9 prom act 4µM*, FLuc counter 1.7µM*, ELG1 genotoxic inconclusive and NPC1 prom act 3.2µM*.
Cc1cc(C(=O)Nc2ccc(CC(=O)O)cc2)c(C)o1 was read as ELG1 repair inh 22%, Rab9 prom act 3%, FLuc counter 11µM*, ELG1 genotoxic 0% and NPC1 prom act -8%.
Screening CN(C)CS/C(N)=N/[C@H](O)C(Cl)(Cl)Cl returned SMN2 splice up 11%[9.22 µM].
`Cc1ccc(Cn2cccc(C(=O)Nc3ccc(C)c(Cl)c3)c2=O)cc1` gave FLuc counter -1%.
